Source: PubChem BioAssay (NCATS)
Records with an inconclusive call do not appear. Calls of active or inactive are those of the source. The call rests on the fitted dose curve; in most records, active means well fitted cell-killing curve with a large enough effect; inconclusive means small, poorly fitted or top-dose-only effect, or effect the other way; inactive means flat fitted curve, though single readings scatter. *1 amine or outer side, *2 acyl side, *3 side chain or, on linkers, in order; H or OH if unused. Where a SMILES comes first, the peptide text is derived from it. Bridges are numbered along the chain shown (N, C = ends). [ ]: non-standard residue; d: D form. The star is where a group is joined. pTerphenylCO(4''-OnC5H11) = CCCCCOc1ccc(-c2ccc(-c3ccc(C(=O)*)cc3)cc2)cc1; Orn(4R-OH,5R-OH) = O=C([C@H](C[C@@H](O)[C@@H](O)N[*:3])N[*:1])[*:2]; hTyr(3S-OH,4S-OH) = N[C@H](C(=O)O)[C@H](O)[C@@H](O)c1ccc(O)cc1; Pro(3S-OH,4S-Me) = C[C@H]1CN[C@H](C(=O)O)[C@H]1O; Hyp = O=C(O)[C@@H]1C[C@@H](O)CN1

What was measured:
Test in all cases: Primary qHTS to identify gynecologic anti-cancer compounds using libraries of approved drugs and bioactive compounds (AID 1345084); further: nearly all actives have a fitted effect of over 55% in size
C33A = details: Gynecologic cancer cell panel viability, ATPlite luminescence, 48 h; series mostly up to 57.5 µM
In short: (§1)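 In this quantitative HTS, cell killing is estimated from loss of ATP-dependent luciferase light. Cells see five compound concentrations over a 48 h exposure.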

CAOV3 = details: Gynecologic cancer cell panel viability, ATPlite luminescence, 48 h; series mostly up to 57.5 µM
In short: as §1

CASKI = details: Gynecologic cancer cell panel viability, ATPlite luminescence, 48 h; series mostly up to 57.5 µM
In short: as §1

Es-2 = details: Gynecologic cancer cell panel viability, ATPlite luminescence, 48 h; series mostly up to 57.5 µM
In short: as §1

HeLa = details: Gynecologic cancer cell panel viability, ATPlite luminescence, 48 h; series mostly up to 57.5 µM
In short: as §1

Hek293T = details: Gynecologic cancer cell panel viability, ATPlite luminescence, 48 h, control line for the selectivity index; series mostly up to 57.5 µM
In short: as §1

JEG-3 = details: Gynecologic cancer cell panel viability, ATPlite luminescence, 48 h; series mostly up to 57.5 µM
In short: as §1

OV90 = details: Gynecologic cancer cell panel viability, ATPlite luminescence, 48 h; series mostly up to 57.5 µM
In short: as §1

PA-1 = details: Gynecologic cancer cell panel viability, ATPlite luminescence, 48 h; series mostly up to 57.5 µM
In short: as §1

SKOV3 = details: Gynecologic cancer cell panel viability, ATPlite luminescence, 48 h; series mostly up to 57.5 µM
In short: as §1

Tov-21-G = details: Gynecologic cancer cell panel viability, ATPlite luminescence, 48 h; series mostly up to 57.5 µM
In short: as §1

Tov112D = details: Gynecologic cancer cell panel viability, ATPlite luminescence, 48 h; series mostly up to 57.5 µM
In short: as §1

Measured: Potency

COc1ccccc1OCCN1CC(COc2cccc3[nH]c4ccccc4c23)OCC1=O (stereo not given)
inactive: all assays above

CN(C)N(C)C(=O)[C@@]1(Cc2ccccc2)CCCN(C(=O)[C@@H](Cc2c[nH]c3ccccc23)NC(=O)C(C)(C)N)C1
inactive: all assays above

Cc1ccnc(NC(=O)C(C)c2cccc(C(=O)c3ccccc3)c2)c1 (stereo not given)
inactive: all assays above

CCCCCc1ccc(/C=C/C(=O)Nc2cc(Cl)ccc2C(=O)O)cc1
inactive: all assays above

CC(C)/C=C1\NC(=O)C(C(C)C)n2c1nc1ccccc1c2=O (stereo not given)
inactive: all assays above

C=C(C)C(=O)O[C@H]1/C(C=O)=C\CC/C(CO)=C/[C@H]2OC(=O)C(=C)[C@@H]2[C@@H]1OC
inactive: all assays above

CCCCCOc1ccc(-c2ccc(-c3ccc(C(=O)N[C@H]4C[C@@H](O)[C@@H](O)NC(=O)[C@@H]5[C@@H](O)[C@@H](C)CN5C(=O)[C@H]([C@@H](C)O)NC(=O)[C@H]([C@H](O)[C@@H](O)c5ccc(O)cc5)NC(=O)[C@@H]5C[C@@H](O)CN5C(=O)[C@H]([C@@H](C)O)NC4=O)cc3)cc2)cc1 ({pTerphenylCO(4''-OnC5H11)}-[Orn(4R-OH,5R-OH)]T[Hyp][hTyr(3S-OH,4S-OH)]T[Pro(3S-OH,4S-Me)]; lactam 1-C)
inactive: all assays above

CC[C@@H](Nc1c(Nc2cccc(C(=O)N(C)C)c2O)c(=O)c1=O)c1cc(C(C)C)co1
inactive: all assays above

O=C(C(Cc1cccc(C(F)(F)F)c1)NS(=O)(=O)c1cc(F)c2c(c1)CCNC2)N1CCCC1 (stereo not given)
inactive: all assays above

CCC[C@H](N[C@H]1CCc2cc(F)cc(F)c2C1)C(=O)Nc1cn(C(C)(C)CNCC(C)(C)C)cn1
inactive: all assays above

CN(C)[C@@H]1CCc2[nH]c3ccc(NC(=O)c4ccc(F)cc4)cc3c2C1
inactive: all assays above

O=C(NCCN1CCN(c2cccc3c2OCCO3)CC1)c1ccc(F)cc1
inactive: all assays above

COC1C=C(C)C(O)(CO)C2(C)CCCC(C)(C)C12 (stereo not given)
inactive: all assays above

CN(C)C(=O)Nc1cc(-c2ccccc2)ccc1N(C)C
inactive: all assays above

CO[C@@H]1[C@H](O)CCC2(CO2)[C@H]1[C@@]1(C)O[C@@H]1CC=C(C)C (stereo not given in full)
inactive: all assays above
